According to PubChem BioAssay:
Active and inactive are the calls of the source.

Tests used:
[1] = E. coli DRC41 culture turbidity changes, primary screen, E. coli filamentation inducer project, strain DRC41, OD650, 48 h (AID 1152);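 also: E. coli MC1000 strain DRC41 lacking acrAB efflux pump and sulA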; conditions: E. coli DRC41 (acrAB sulA), higher = more signal, called active from +8 up or from −8 down
[2] = small-molecule binders of probe aLefty1, primary screen, biochemical, small-molecule microarray, 635/667 nm fluorescence (AID 1153); conditions: higher = more signal;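 also: score merges spot fluorescence with signal-to-noise ratio from the scanned slide images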
[3] = PSAC antagonists in infected red cells, primary screen, cell-based, P. falciparum Indochina, OD700, 1 h (AID 1154); conditions: P. falciparum Indochina infected RBC osmotic lysis, higher = more signal, called active from +8 up or from −8 down
[4] = PSAC antagonists in infected red cells, primary screen, cell-based, P. falciparum Indochina, OD700, 2 h (AID 1155);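 also: lysis reports solute entry through the parasite surface anion channel PSAC; channel blockers reduce lysis of infected cells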; conditions: P. falciparum Indochina infected erythrocytes, osmotic lysis OD700; higher = more signal, called active from +8 up or from −8 down
[5] = osmotic lysis modulators in infected erythrocytes, primary screen, PSAC antagonist project, cell-based, P. falciparum Indochina, OD700, 3 h (AID 1156); conditions: higher = more signal, called active from +8 up or from −8 down
[6] = PSAC antagonists in infected red cells, primary screen, cell-based, P. falciparum Indochina, OD700, 18 h (AID 1157); conditions: P. falciparum Indochina infected erythrocytes, osmotic lysis OD700, 18 h; higher = more signal, called active from +8 up or from −8 down
[7] = modulators of S6 phosphorylation in cells, primary screen, cell-based, A549, cytoblot, luminescence, serum-stimulated (AID 1158); conditions: A549 phospho-S6 cytoblot, 5 h, higher = more signal;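 also: serum-stimulated A549 lung adenocarcinoma cells; signal is phosphorylated S6 detected by cytoblot immunostaining with HRP secondary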
[8] = molecular target: NADPH oxidase 2 (Homo sapiens) (UniProt P04839); assay: NOX2-dependent H2O2 signal modulators, primary screen, NOX inhibitor project, cell-based, HEK293-NOX2, PMA-stimulated, Amplex Red fluorescence (AID 1159); conditions: 45 min, higher = more signal, called active from +8 up or from −8 down; also: test concentration not given here
[9] = molecular target: NADPH oxidase 4 (Homo sapiens) (UniProt Q9NPH5); assay: NOX4-dependent H2O2 signal modulators, primary screen, NOX inhibitor project, cell-based, HEK293-NOX4, tetracycline-induced, Amplex Red fluorescence (AID 1160); conditions: 45 min, higher = more signal, called active from +8 up or from −8 down
[10] = molecular target: NADPH oxidase 5 (Homo sapiens) (UniProt Q96PH1); assay: NOX5-dependent H2O2 signal modulators, primary screen, NOX inhibitor project, cell-based, HEK293-NOX5, Amplex Red fluorescence (AID 1161); conditions: HEK293-NOX5, ionomycin, 45 min, higher = more signal
Chain of NADPH oxidase 5 (Homo sapiens) (Q96PH1 whole entry, looked up): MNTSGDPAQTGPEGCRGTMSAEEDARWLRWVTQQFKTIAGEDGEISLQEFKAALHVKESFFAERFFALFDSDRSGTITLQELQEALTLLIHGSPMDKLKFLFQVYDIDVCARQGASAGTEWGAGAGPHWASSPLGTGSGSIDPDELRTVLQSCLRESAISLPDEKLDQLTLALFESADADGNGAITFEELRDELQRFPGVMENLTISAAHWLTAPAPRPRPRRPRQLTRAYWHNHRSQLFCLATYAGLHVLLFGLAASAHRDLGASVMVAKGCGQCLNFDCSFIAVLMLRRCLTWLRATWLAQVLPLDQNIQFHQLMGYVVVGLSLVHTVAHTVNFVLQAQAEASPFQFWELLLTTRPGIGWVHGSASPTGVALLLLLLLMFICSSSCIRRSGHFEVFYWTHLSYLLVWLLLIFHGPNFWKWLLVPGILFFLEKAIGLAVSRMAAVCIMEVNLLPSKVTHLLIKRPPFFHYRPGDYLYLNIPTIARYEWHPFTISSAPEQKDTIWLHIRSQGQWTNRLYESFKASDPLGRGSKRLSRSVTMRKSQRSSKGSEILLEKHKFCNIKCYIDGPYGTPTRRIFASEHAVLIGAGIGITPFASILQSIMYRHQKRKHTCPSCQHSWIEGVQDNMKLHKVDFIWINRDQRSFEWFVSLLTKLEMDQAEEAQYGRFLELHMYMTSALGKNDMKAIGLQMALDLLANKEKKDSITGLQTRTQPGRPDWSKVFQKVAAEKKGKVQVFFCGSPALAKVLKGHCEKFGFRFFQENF

Chain of NADPH oxidase 4 (Homo sapiens) (Q9NPH5 whole entry, looked up): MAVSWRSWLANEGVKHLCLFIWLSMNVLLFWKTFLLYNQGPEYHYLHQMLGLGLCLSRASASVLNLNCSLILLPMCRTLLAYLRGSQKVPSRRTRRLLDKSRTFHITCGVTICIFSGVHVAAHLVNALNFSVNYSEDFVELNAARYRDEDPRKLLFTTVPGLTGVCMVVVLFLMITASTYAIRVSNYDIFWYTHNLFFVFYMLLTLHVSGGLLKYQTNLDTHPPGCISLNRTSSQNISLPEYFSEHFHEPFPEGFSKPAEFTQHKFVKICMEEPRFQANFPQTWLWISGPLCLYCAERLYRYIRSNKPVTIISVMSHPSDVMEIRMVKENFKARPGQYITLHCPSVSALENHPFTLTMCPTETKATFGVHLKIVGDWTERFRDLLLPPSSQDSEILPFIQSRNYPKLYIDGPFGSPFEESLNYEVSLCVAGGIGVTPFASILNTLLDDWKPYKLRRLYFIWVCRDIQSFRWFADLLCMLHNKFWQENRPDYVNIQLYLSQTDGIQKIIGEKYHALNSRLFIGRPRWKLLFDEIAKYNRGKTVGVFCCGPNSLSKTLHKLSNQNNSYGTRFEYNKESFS
Chain of NADPH oxidase 2 (Homo sapiens) (P04839 whole entry, looked up): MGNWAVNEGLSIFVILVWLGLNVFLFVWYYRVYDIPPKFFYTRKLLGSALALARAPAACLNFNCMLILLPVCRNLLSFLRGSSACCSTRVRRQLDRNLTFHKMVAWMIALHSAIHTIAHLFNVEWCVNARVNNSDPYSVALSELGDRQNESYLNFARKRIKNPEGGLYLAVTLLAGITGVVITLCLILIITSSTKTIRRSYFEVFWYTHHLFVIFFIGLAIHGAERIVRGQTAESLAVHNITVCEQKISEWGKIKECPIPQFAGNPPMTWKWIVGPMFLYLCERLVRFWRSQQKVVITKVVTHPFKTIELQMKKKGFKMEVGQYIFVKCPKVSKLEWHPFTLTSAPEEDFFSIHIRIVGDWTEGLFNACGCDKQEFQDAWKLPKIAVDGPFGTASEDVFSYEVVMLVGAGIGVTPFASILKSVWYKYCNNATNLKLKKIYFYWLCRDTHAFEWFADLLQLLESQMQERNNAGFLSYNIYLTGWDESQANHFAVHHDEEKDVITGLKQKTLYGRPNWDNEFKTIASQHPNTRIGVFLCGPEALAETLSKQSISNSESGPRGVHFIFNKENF

SMILES	z-score [1]	composite z-score [2]	z-score [3]	z-score [4]	z-score [5]	z-score [6]	z-score [7]	z-score [8]	z-score [9]	z-score [10]
O=C1OCC=C[C@H]2OC34C=CCN(Cc5ccccc5)C(=O)[C@H]3N(CCCCCCO)C(=O)[C@@H]4[C@@H]12 (stereo not given in full)	2.56 (inactive)	-0.152	0.987 (inactive)	-0.567 (inactive)	-0.368 (inactive)	-0.924 (inactive)	1.02	1.22 (inactive)	-0.272 (inactive)	1.87
COC1OC[C@]2(C)[C@H]3C4=C(CN2C(=O)OC(C)(C)C)[C@H](C)C(CO)C(CO)C4CC[C@@H]13 (stereo not given in full)	-0.787 (inactive)	1.13	0.884 (inactive)	-0.0719 (inactive)	0.394 (inactive)	0.494 (inactive)	0.15	-1.39 (inactive)	-0.651 (inactive)	-2.12
NC(=O)N1C(=O)C2C(C1=O)C1C=C(CCCO)C2C(c2cccs2)N1Cc1cccc(OC(F)(F)F)c1 (stereo not given)	-0.19 (inactive)	0.135	8.85 (active)	1.42 (inactive)	-0.569 (inactive)	0.872 (inactive)	0.323	2.15 (inactive)	0.0752 (inactive)	-1.12
NC(=O)NCC#Cc1ccc2c(c1)[C@]1(C(=O)N2)[C@H](C(=O)NC[C@H](O)c2ccccc2)[C@H]2C(=O)O[C@H](c3ccccc3)[C@H](c3ccccc3)N2[C@@H]1c1ccc(OCCO)cc1	0.851 (inactive)	0.157	4.47 (inactive)	1.72 (inactive)	1.55 (inactive)	0.49 (inactive)	0.0785	1.59 (inactive)	0.849 (inactive)	0.737
Cc1ccc(S[C@]2(C(=O)O)CC(=O)N(Cc3cc(C(F)(F)F)cc(C(F)(F)F)c3)[C@@H]2c2ccc(CO)cc2)cc1	-1.21 (inactive)	-0.239	2.76 (inactive)	1.01 (inactive)	1.44 (inactive)	0.769 (inactive)	-0.482	0.86 (inactive)	-0.271 (inactive)	0.0502
O=C1O[C@@H](c2ccccc2)[C@@H](c2ccccc2)N2[C@@H](c3ccccc3OCCO)[C@]3(C(=O)Nc4ccc(C#CCCO)cc43)[C@@H](C(=O)N3CCCCCCC3)[C@H]12	-0.723 (inactive)	3.18	1.01 (inactive)	0.83 (inactive)	0.352 (inactive)	0.49 (inactive)	-0.544	1.02 (inactive)	0.486 (inactive)	1.69
CCOC(=O)C[C@H]1[C@H](OC(=O)c2ccc(C(=O)c3ccccc3)cc2)[C@@H](NC(=O)Cc2ccc(OC)cc2)c2cc(OCCCO)ccc2N1C(=O)c1ccccc1	-0.915 (inactive)	-0.0762	2.41 (inactive)	-0.431 (inactive)	-0.937 (inactive)	0.384 (inactive)	-0.408	-1.25 (inactive)	1.16 (inactive)	0.303
COc1ccccc1CN1C(=O)c2ccccc2[C@](Cc2ccccc2I)(C(=O)NCC(F)(F)F)[C@@H]1c1ccc(CO)cc1	-0.566 (inactive)	0.126	5.37 (inactive)	0.82 (inactive)	2.38 (inactive)	0.401 (inactive)	-0.317	1.71 (inactive)	-1.73 (inactive)	-1.05
CC[C@H]1C2=C3C(CC[C@H]4C(OCc5ccc(F)cc5C(F)(F)F)OC[C@](C)([C@@H]34)N(C(=O)OC(C)(C)C)C2)C(COC)C1COC (stereo not given in full)	-1.22 (inactive)	0.409	-0.0734 (inactive)	-0.0681 (inactive)	0.337 (inactive)	0.297 (inactive)	-0.371	-0.67 (inactive)	-1.45 (inactive)	-1.54
C=CCNC(=O)[C@H]1[C@@H]2C(=O)O[C@@H](c3ccccc3)[C@@H](c3ccccc3)N2[C@@H](c2ccc(O)cc2)[C@]12C(=O)N(C(=O)OCCOC)c1ccccc12	-0.0476 (inactive)	-0.514	1.97 (inactive)	0.481 (inactive)	1.77 (inactive)	0.148 (inactive)	-0.233	0.974 (inactive)	-0.168 (inactive)	0.605
C[N+](C)(C)CCCCCCNC(=O)[C@H]1C[C@H]2C(=O)N[C@@H](Cc3ccccc3)C(=O)N2[C@H]1c1ccc(O)cc1	0.796 (inactive)	-0.0475	6.4 (inactive)	1.3 (inactive)	-0.194 (inactive)	0.374 (inactive)	-0.0246	0.847 (inactive)	1.13 (inactive)	-0.0901
